Most compounds without a hit are left out; they make up all but 1.5% or so of the library.
CRFR2-BP antag – antagonists of CRF-BP/CRF-R2 complex, primary screen, cell-based, HEK293, calcium dye fluorescence, uHTS; CRF-induced calcium fluorescence; inhibition, % at 11.8 µM; 350,000 compounds, 0.59% hits; AID 588475, 2011;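 active means inhibition of the ligand-induced calcium signal above about 50% at the single tested concentration, limit read from the data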
IDE inh – human IDE inhibitors in live cells, primary screen, fluorescence polarization, HEK cells, FAbetaB substrate; Insulin-degrading enzyme (Homo sapiens), P14735; FAbetaB cleavage; inhibition, % at 5.59 µM; 320,000 compounds, 0.41% hits;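 active means percent inhibition above the average of all tested compounds plus 3 SD, set per screening campaign, cut at about 16% in these data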;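 further: IDE supplied by intact live HEK cells; FP after avidin binding of uncleaved biotin substrate so inhibition keeps polarization high; 0% = DMSO wells and 100% = 60 µM reference IDE inhibitor Ii1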
CRFBP-R2 agonist – agonists of CRF-BP/CRF-R2 complex, primary screen, cell-based, HEK293, calcium dye fluorescence, uHTS | 350,000 compounds, 0.46% hits | AID 588473, 2011 | activation, % at 13.2 µM | calcium dye fluorescence (FLIPR); percent of saturating CRF peptide response | CRF-binding protein / CRF receptor 2 complex (human);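 active means activation of at least 50%, plus an integration ratio under a set limit after plate pattern correction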;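 further: plate controls were neutral control wells without compound for no effect and CRF at EC100 for full effect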
cardiac RTF act – cardiac RTF calcium sensitivity activators, primary screen, biochemical, IANBD-TnC fluorescence, EC20 calcium | activation, % at 7.2 µM | IANBD-labeled TnC RTF fluorescence at EC20 calcium; 0% EC20 calcium, 100% full calcium | 340,000 compounds, 0.24% hits;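 active means activation above the mean over all tested compounds plus 3 SD, cut at about 30% in these data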;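 further: rise in fluorescence read as greater calcium sensitivity of cardiac thin filaments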
IDE cell activ – human IDE activators in live cells, primary screen, fluorescence polarization, HEK cells, FAbeta-B substrate; Insulin-degrading enzyme (Homo sapiens), P14735; FAbeta-B cleavage; 0% vehicle, 100% cell-free pure enzyme wells; activation, % at 5.96 µM; 340,000 compounds, 0.073% hits; AID 493087, 2011;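 active means activation above the mean of all tested compounds plus 3 SD, set per screening campaign, cut at about 17% in these data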
RTF Ca sens inh – cardiac RTF calcium sensitivity inhibitors, primary screen, biochemical, IANBD-TnC fluorescence, EC70 calcium. inhibition, % at 7.15 µM. 340,000 compounds, 0.12% hits. Troponin I, cardiac muscle (Homo sapiens) + Troponin T, cardiac muscle (Homo sapiens) + …. IANBD-labeled cardiac RTF, Ca2+ fluorescence;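 active means inhibition above the mean inhibition of all tested compounds plus 3 SD, cut at about 17% in these data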;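 further: assay run at fixed EC70 calcium of 1.6 mM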
* hit, by the source's call; / = no result shown.

SMILES	CRFR2-BP antag	IDE inh	CRFBP-R2 agonist	cardiac RTF act	IDE cell activ	RTF Ca sens inh
Cc1ccc(OCC(=O)NCCCNC(=O)c2ccco2)cc1	14	-9	-2	7	-2	2
Cc1ccc(C(=O)NNC(=S)NC(=O)c2ccccc2)cc1	-41	2	138*	3	3	-4
O=C1C=CN2CCCCC2CC1 (centres undefined)	4	1	5	8	5	-14
Cc1[nH]c(=O)[nH]c1C(=O)CCCCC(=O)O	10	-17	3	4	39*	-7
C=CC[C@@H](CC(=O)NCCO)C(=O)N[C@@H](C)COC(=O)[C@@H](CC=C)Cc1ccc(F)cc1	0	3	0	-5	1	-35
NC(CO)c1cn([C@@H](CCC(=O)O)C(=O)N2CCNCC2)nn1 (some centres undefined)	-8	1	-2	0	22*	-4
COc1ccc(N/C(N)=N/c2nc(C)cc(C)n2)cc1	-85	/	70*	/	/	/
Cc1cccc(NC(=O)c2cccc([N+](=O)[O-])c2O)c1C	59*	/	45	0	3	-5
COc1cc(N2C(=O)C=CC2=O)ccc1N1C(=O)C=CC1=O	63*	/	1	-3	-32	7
COc1cc(C#Cc2c(-c3ccccc3)n(C)c3ccccc23)cc(OC)c1	51*	2	-2	-2	1	-3
COc1ccc(-n2c(C)cc(/C=C3/SC(=S)N(C)C3=O)c2C)cc1	-47	6	58*	3	-3	-2
O=Cc1ccc2ccc3cccnc3c2n1	2	7	-4	-2	4	-8
CC(C)NC(=S)NC(=O)c1ccc(Cl)cc1Cl	-3	0	-1	6	0	5
CCc1nc2ccc(C(=O)NC3CCC(C)CC3)cc2nc1CC (centres undefined)	5	2	-1	-1	7	-3
CC[C@]12c3[nH]c4ccc(Cl)cc4c3CCN1C(=O)[C@@H](CC(=O)NCCCn1ccnc1)C[C@@H]2C(=O)N1CCN(C(=O)C2CC2)CC1	-7	/	6	1	-2	-4
COc1ccc(OCCCC(=O)Nc2cccnc2)cc1	53*	-3	-5	0	6	-1
O=[N+]([O-])c1ccc(/C=C/C2=NN(c3ccccc3)C(c3ccco3)C2)o1 (centres undefined)	-95	/	66*	9	-19	-4
COc1cc(/C=N/NC(=O)c2ccncc2)ccc1OC(C)=O	2	0	-1	0	3	-17
COc1ccc(OC)c(NC(=O)c2ccccc2NS(=O)(=O)c2cccc3cccnc23)c1	74*	-5	0	-5	2	-1
CN(c1ccccc1)S(=O)(=O)c1ccc2c(c1)oc(=O)n2C	59*	-1	0	1	2	2
COc1cccc(CC(O)CC2c3c(cc4c(c3OC)OCO4)CCN2C)c1 (centres undefined)	-5	/	18	5	3	-6
CC1Sc2ccc(S(=O)(=O)N3CCC(C(=O)NCc4ccccc4)CC3)cc2NC1=O (centres undefined)	-7	3	2	-3	6	-2
c1ccc2c(c1)[nH]c1c(N3CCSCC3)ncnc12	-1	11	0	-1	-10	7
CCCCCNC1=CC(=O)CC(c2ccccc2)C1 (centres undefined)	81*	2	-1	0	3	-3
O=c1cc(C(F)(F)F)nc(SCc2cccnc2)[nH]1	6	4	0	-3	0	-4
SMILES	CRFR2-BP antag	IDE inh	CRFBP-R2 agonist	cardiac RTF act	IDE cell activ	RTF Ca sens inh
CN1C(=O)C(N=Nc2ccccc2C(=O)O)N(C)C1=S (centres undefined)	-57	21*	39	2	-42	0
Cc1nnc2n(Cc3ccccc3)c(=O)c3c4c(sc3n12)COC(C)(C)C4	87*	-3	-2	-5	-6	-5
CCC(C)N(C(=O)CSc1nnc(-c2ccco2)n1C)C1CCS(=O)(=O)C1 (centres undefined)	0	4	0	5	-1	-19
Cc1ccc2c(C)c(C)c(=O)n(C)c2c1	-7	/	0	3	4	-8
COc1ccc(CCN2CC3=C(C2=O)C(c2ccccc2)NC(=O)N3C)cc1OC (centres undefined)	3	-1	0	5	0	-3
CCOC(=O)c1[nH]cnc1C(=O)NC1CCN(C(=O)OC(C)(C)C)CC1	3	5	-1	4	1	3
O=C(NNC(=S)Nc1cccc(C(F)(F)F)c1)c1ccc(Cl)cc1Cl	27	-4	54*	-5	3	-2
O=c1ccc(-c2ccc(S(=O)(=O)Nc3cccc(Br)c3)o2)n[nH]1	3	4	-1	-4	-2	0
O=C(O)c1ccccc1Nc1ccc([N+](=O)[O-])cc1	4	-14	2	-2	28*	-17
CCOc1ccc(NC(=S)N2CCC(C(O)(c3ccccc3)c3ccccc3)CC2)cc1	56*	4	-4	0	2	-5
Cc1cc(C)c(NC(=O)c2cnn(C)c2)c(C)c1	15	5	-1	8	0	1
CSc1ccc(CCNC(=O)c2ccc(CS(=O)Cc3ccc(Cl)cc3)o2)cc1 (centres undefined)	80*	6	2	-1	-4	-1
COc1ccc(C#Cc2c(-c3ccccc3)n(C)c3ccccc23)cc1	-2	7	-3	0	-4	-11
COc1cc(/C=C(\C#N)c2ccccn2)ccc1OCc1ccccc1Cl	-6	-3	0	-6	-3	-1
Cn1c(=O)c(C(=O)NNC(=O)c2ccccc2F)c(O)c2ccccc21	-1	1	51*	1	4	1
COC(=O)C1=C(C)N(Cc2ccccc2)C(=NCc2ccccc2)N[C@H]1c1cccc(C(F)(F)F)c1	-10	6	4	13	22*	1
CCN(C[C@H]1N[C@@](C)(C(=O)OC)[C@H]2C(=O)N(C)C(=O)[C@@H]12)C(=O)c1ccc(C(C)(C)C)cc1	-1	3	0	-4	1	-4
CC(=O)N1CCc2cc(S(=O)(=O)NCCC(=O)N3CCN(Cc4ccccc4)CC3)ccc21	-14	0	2	1	19*	-4
COc1ccc(OCC(O)CN2CCc3ccccc3C2)cc1 (centres undefined)	56*	1	0	-7	2	-2

Compound activity deposited in PubChem by several laboratories.
